RORgamma inh – inhibitors of mouse ROR gamma transcriptional activity. hit rate 5.4% among 310,000. Potency, µM (series often up to 53.6 µM), for inactives: at the top dose activity change, negative = inhibition, most hits filed as inhibitors. Drosophila S2 Gal4-RORgamma UAS-luciferase reporter, 20 h; note: potency is the fitted concentration of half-maximal effect; % is set by controls: 0 for no effect and ±100 for the full control effect; nearly all actives have a fitted effect of over 60% in size
Target sequence (P51450 whole entry, looked up, the tested form may be a part): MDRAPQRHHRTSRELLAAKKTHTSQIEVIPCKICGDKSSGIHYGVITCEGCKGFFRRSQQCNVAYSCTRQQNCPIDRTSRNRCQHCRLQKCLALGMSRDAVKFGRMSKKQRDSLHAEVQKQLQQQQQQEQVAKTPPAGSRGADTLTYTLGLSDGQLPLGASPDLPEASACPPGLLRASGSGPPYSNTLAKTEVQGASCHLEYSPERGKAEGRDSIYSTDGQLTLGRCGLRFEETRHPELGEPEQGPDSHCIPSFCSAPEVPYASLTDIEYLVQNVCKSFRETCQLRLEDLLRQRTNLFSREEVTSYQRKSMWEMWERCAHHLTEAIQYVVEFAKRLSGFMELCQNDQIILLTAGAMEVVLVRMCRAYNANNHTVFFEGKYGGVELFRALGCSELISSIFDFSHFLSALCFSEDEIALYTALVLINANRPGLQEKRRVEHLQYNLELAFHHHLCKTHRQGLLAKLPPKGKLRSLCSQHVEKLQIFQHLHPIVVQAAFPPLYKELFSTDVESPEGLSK
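Compounds are pin-transferred onto Drosophila Schneider cells expressing a copper-inducible Gal4–ROR gamma transactivation domain fusion. After 1 hr, copper sulfate is added to 700 uM final; luciferase is read 20 hr later.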
MCF10A rereplic – DNA re-replication induction in MCF 10a cells; Potency, µM (highest dose often 46.1 µM), without a hit: at the top dose activity, positive = re-replication, hits mostly activators; hit rate 2.9% among 350,000; MCF 10A DNA re-replication, Hoechst nuclear intensity, 48 h; note: potency is the fitted concentration of half-maximal effect; % of control where 0% means no effect; nearly all actives have a fitted effect of over 50% in size
BCR signal inh – chronic active BCR signaling inhibition; ABC-DLBCL IkBa-CBG/CBR reporter, luminescence ratio, 4 h; Potency, µM (highest dose often 46.1 µM), for the others: at the highest dose activity change, negative = inhibition, usual class: inhibitors; hit rate 0.05% among 340,000; AID 493014; active = well fitted inhibition curve with a large enough effect in the signal ratio, with a control signal flat, not every such curve was filed as active; inconclusive = small, poorly fitted or top-dose-only effect, or effect the other way, or a change in a side signal; the % refers to the signal ratio;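 note: potency is the fitted concentration of half-maximal effect; plate controls were basal doxycycline-induced cells for no effect and cells given 10 µM MG132 for full effect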
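Concentration-response series (up to 46 uM) were applied to TMD8 dual-reporter cells for 4 h at 37C with doxycycline. Green/red ratio, after filter-overlap correction, defined %Activity; red signal alone was normalised to basal cells and zero luminescence.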
SW480 rerep – DNA re-replication induction in SW480 cells. SW480 DNA re-replication, Hoechst DNA content imaging, 48 h. Potency, µM (doses to about 46.1 µM), without a hit: at the top dose re-replication activation, most hits filed as activators. hit rate 1.8% among 340,000. AID 624297; note: potency is the fitted concentration of half-maximal effect; % of control where 0% means no effect; nearly all actives have a fitted effect of over 55% in size
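Image-based DNA-content assay: after two days of treatment, nuclei were labelled with the DNA dye Hoechst and imaged, and hits were compounds raising the count of nuclei showing high fluorescence intensity.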
Giardia kill – kills Giardia lamblia | Giardia lamblia trophozoite viability | activity change, % at 7.66 µM, hits read low | hit rate 0.15% among 340,000; in the data active = activity change below about -80%; inconclusive = between about -30% and that limit;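 note: parasites exposed to compound for two days anaerobically before the ATP read; % is set by controls: 0 for no effect and ±100 for the full control effect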
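Viability, read as ATP luminescence: trophozoites at 100 cells/well, compound added, 48 hrs anaerobic at 37 deg C, then 15-30 min room-temperature development before reading.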
VP16 counter – counter-screen for ROR gamma inhibitors: Gal4-VP16 reporter; Drosophila S2 Gal4-VP16 UAS-luciferase, luminescence, 20 h; Potency, µM (series often up to 53.6 µM), for the others: at the highest dose activity, negative = inhibition, actives largely listed as inhibitors; hit rate 3.5% among 310,000; AID 2546;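 note: Gal4-VP16 expression switched on by copper sulfate through the metallothionein promoter; potency is the fitted concentration of half-maximal effect; % is set by controls: 0 for no effect and ±100 for the full control effect; nearly all actives have a fitted effect of over 50% in size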
The depositor's hits bear a star; ? = inconclusive; · = no result shown; [ ] = remark or other dose. Shown are actives, neighbours in structure and some others; about 8.3% of the full set was active somewhere. Unless noted, calls come from the whole dose curve; as a rule, active = well fitted curve in the direction sought with a large enough effect; inconclusive = small, poorly fitted or top-dose-only effect, or another doubt; inactive = no such curve, though single readings can be large; an effect the other way counts as inactive or inconclusive.

SMILES | RORgamma inh | MCF10A rereplic | BCR signal inh | SW480 rerep | Giardia kill | VP16 counter
O=C(N/N=C/c1cccnc1)c1cc(Br)ccc1O | ? | -5% | ? | 1% | -23 | -20%
COc1cccc(C(=O)Nc2ccc(N3CCN(C(=O)c4cccs4)CC3)cc2)c1 | 1% | 13µM* | ? | 5.8µM* | -8 | 3%
Cc1ccc2nc(Cl)c(/C=N/Nc3ccc(C(=O)O)cc3)cc2c1 | 3.2µM* | 16µM* | ? | ? | ? | 7.1µM*
CCOC(=O)N1CCN(C(=O)CN2C(=O)NC(C)(c3ccc4ccccc4c3)C2=O)CC1 (configuration not stated) | · | 3% | 2% | 1% | 4 | ·
O=C(Nc1ccccc1Oc1ccccc1)C1=COCCO1 | · | 3% | 3% | -17% | 31 | ·
O=S(=O)(c1ccccc1)N1CCC2(CCCN(Cc3nccs3)C2)CC1 | 25% | · | · | · | · | 3%
O=C(COc1ccc2ccc(=O)oc2c1)Nc1c(Cl)cccc1C(F)(F)F | ? | 5% | 0% | -4% | 16 | -3%
CC1=CC(C)(C)Nc2ccc(OC(=O)CN3C(=O)CCC3=O)cc21 | 5.6µM* | -2% | ? | 4.1µM* | -18 | 7.1µM*
COc1cc(C(=O)OCC(=O)N2CCC(C)CC2)cc2c1OCCO2 | · | 4% | 1% | -4% | -26 | ·
CC(C)NC(=S)N1CCC(Cc2ccccc2)CC1 | 1.1µM* | ? | -2% | 4%[1.84 µM] | -18 | -20%
N#Cc1c(-c2ccccc2)cc(C2CC2)nc1SCC(=O)c1cccs1 | -5% | 17% | 15% | 9.2µM* | 14 | -6%
O=C(Cc1ccsc1)Nc1ccc(Cl)cc1Cl | 32% | 5% | ? | 12% | 51 | 11%
Cc1cc(C(=O)N2CCN(c3ncccn3)CC2)c(C)o1 | 22µM* | 1% | 3% | 24% | 0 | -1%[0.365 µM]
Cc1cc(O)c(C(C[N+](=O)[O-])c2ccc(Cl)cc2Cl)c(=O)o1 (configuration not stated) | 16µM* | ? | ? | 7% | -5 | ?
COc1ccc(N2CCN(CCCn3c(=S)[nH]c4ccccc4c3=O)CC2)cc1 | 6.3µM* | 21% | 1% | 5% | -2 | ?
CN1CCN(S(=O)(=O)c2cccc(C(=O)N(Cc3nnc(-c4ccccc4Cl)o3)C3CC3)c2)CC1 | 0% | 11% | -10% | 1% | 7 | -13%
Fc1ccc(NC(=S)N2CCSC2c2cccs2)cc1 (configuration not stated) | ? | -3% | 0% | 5% | 4 | 1%
O=C1c2ccccc2CN1CCNC(=S)NC1CCCCC1 | 18µM* | 0% | 0% | 1% | 2 | -25%
COc1ccc(NC(=S)NCCc2ccc(F)cc2)c(OC)c1 | ? | 6% | -6% | -7% | 13 | ?
N#Cc1cc([N+](=O)[O-])ccc1NCCCn1ccnc1 | 6% | 1% | -1% | 0% | -4 | 2%
OC(CNc1ccnc2cc(Cl)ccc12)CNC1CCCCC1 (configuration not stated) | · | ? | · | 23µM* | -11 | ·
Cc1cc(S(=O)(=O)NCc2cccs2)ccc1-n1cnnn1 | 11% | 0% | -1% | -1% | -13 | ?
CCOc1ccc(C(=O)N2CCN(c3ccccn3)CC2)cc1OCC | 14% | 0% | 2% | -2% | -7 | 9%
CC(CCc1ccccc1)NC(=O)c1cc2sccc2n1C (configuration not stated) | -2% | 15µM* | ? | ? | 21 | -5%
COc1cc(C2Oc3cc(C4Oc5cc(O)cc(O)c5C(=O)C4O)ccc3OC2CO)ccc1O (configuration not stated) | 5% | 26µM* | 0% | 17% | -11 | 2%
SMILES | RORgamma inh | MCF10A rereplic | BCR signal inh | SW480 rerep | Giardia kill | VP16 counter
CCC(=O)NC1=C(Nc2ccc(N)cc2)C(=O)c2ccccc2C1=O | 13µM* | 7% | 4% | ? | -16 | ?
c1ccc(-c2noc(-c3ccc4ccccc4c3)n2)nc1 | 2.5µM* | 17% | ? | -16% | -93* | 2.2µM*
O=C(Nc1ccc(OCC(F)(F)C(F)F)c(C(F)(F)F)c1)c1ccc(Cl)cc1 | · | 23µM* | · | ? | -6 | ·
COc1ccc2nc(NC(=O)c3ccccc3[N+](=O)[O-])sc2c1 | 0% | -4% | ? | 8% | 4 | -18%
C[C@](N)(Cc1ccc(O)cc1)C(=O)O | 0% | 6% | · | -5% | · | -2%
O=C(Nc1nnc(-c2ccc(Cl)s2)o1)C1CC1 | -2% | ? | ? | -14% | 7 | -7%
O=C(N/N=C/c1ccc2c(c1)OCO2)C1CC1 | 8% | -3% | ? | 4% | 42 | 4%
CNC(=S)Nc1cccc([N+](=O)[O-])c1 | 3% | 10% | -3% | 0% | -16 | 6%
Cc1ccc(-c2ccccc2NC(=O)C2C3C=CC(C3)C2C(=O)O)o1 (configuration not stated) | 4.5µM* | 18% | -1% | 4% | -9 | 4.5µM*
Cc1cccc(-n2c(=S)[nH]c3c(oc4ccccc43)c2=O)c1 | 2.8µM* | 8% | 0% | -7% | -3 | 4.5µM*
COc1ccccc1NC(=O)Cn1c(=O)n(C)c(=O)c2sc3c(c21)COC(C)(C)C3 | ? | -4% | -1% | -2% | -16 | -14%
CCc1cccc(CC)c1NC(=O)/C(C#N)=C/c1ccccc1C(F)(F)F | 11µM* | 12µM* | 22% | -80% | -12 | 10µM*
S=C(Nc1ccccn1)NC1CCCCC1 | 2µM* | 1% | ? | -11% | -1 | 5µM*
Cc1nc(SCC(=O)NCc2ccco2)nc(C)c1C | 7.1µM* | -2% | 2% | 0% | 5 | -4%
Cc1cc(=O)oc2cc3c(cc12)OCCO3 | 9% | 12% | 0% | 0% | -1 | 11%
CN(c1ccccc1)c1ncccn1 | · | -5% | · | -6% | -21 | ·
CC(=O)C(C(C)=O)C(c1ccccc1)c1nc2ccccc2[nH]c1=O (configuration not stated) | 6% | -1% | 0% | -23% | 37 | -1%
O=C(NC(=S)N1CCN(C/C=C/c2ccccc2)CC1)c1ccc(F)cc1 | 0.28µM* | 1% | ? | 0% | -1 | 0.63µM*
CC1=CC(C)(C)N2C(=O)C(=O)c3cc(OC(=O)c4ccco4)cc1c32 | 34% | ? | 11µM* | 1.3µM* | -4 | 11%
CC(C)COC(=O)NCC12C=CC(O1)C1C(=O)N(c3ccc(Cl)cc3)C(=O)C12 (configuration not stated) | 4µM* | ? | 3% | 21% | 6 | 20µM*
CS(=O)(=O)N1CCC2(CCCN(C(c3ccccc3)c3ccccc3)C2)CC1 | 18% | · | · | · | · | -3%
CC[C@H](C)[C@H]1O[C@]2(CC[C@@H]1C)C[C@@H]1C[C@@H](C/C=C(\C)[C@H](O[C@@H]3C[C@H](OC)[C@H](O[C@@H]4C[C@H](OC)[C@@H](O)[C@H](C)O4)[C@H](C)O3)[C@@H](C)/C=C/C=C3\CO[C@@H]4[C@H](O)C(C)=C[C@@H](C(=O)O1)[C@]34O)O2 | 6%[10 µM] | ? | · | -1% | · | ?
CO[C@@H]1[C@@H](OC2OC(C)C(OC3CC(C)(O)C(OC(=O)CC(C)C)C(C)O3)C(N(C)C)C2O)[C@@H](CC=O)C[C@@H](C)C(=O)/C=C\C2O[C@H]2C[C@@H](C)OC(=O)C[C@H]1OC(C)=O (some centres not stated) | 23% | 30µM* | · | 19µM* | · | -3%
